Assay results as given in the supplement of paper PMC8975748.
Where a name gives a salt, the structure may show the parent alone.

system: Saccharomyces cerevisiae BY4741 SeMeCo community; experiment: z-score of subpopulation abundance vs DMSO median, subpopulation auxotrophic for HLM; higher = larger share of this subpopulation than in DMSO controls; settings: 10 µM; 24 h; SM minimal medium; subpopulation (auxotrophy): HLM
Protocol: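 Fluorescent four-plasmid SeMeCo (self-establishing metabolically cooperating S. cerevisiae BY4741 community; plasmids pH-mRuby2, pL-mWasabi, pU-eCFP, pM-TagRFP657) was grown 24 h in minimal SM medium with each Selleck FDA-approved drug at 10 µM in 384-well plates. Cells were fixed and imaged by high-content confocal microscopy. For each auxotrophic subpopulation (and the prototroph), a z-score gives the deviation from the DMSO vehicle-control population median.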

SMILES | z-score of subpopulation abundance
COc1ccc(C(CN(C)C)C2(O)CCCCC2)cc1 (stereo not given) [Venlafaxine HCl] | -0.22
CC1(C)SC2C(N)C(=O)N2C1C(=O)O (stereo not given) [6-Aminopenicillanic acid] | -0.43
CN(C)C(=O)Oc1ccc[n+](C)c1 [Pyridostigmine Bromide] | 0.28
CC(C)=CCOc1c2occc2cc2ccc(=O)oc12 [Imperatorin] | 1.2
CNC1CC(N)C(O)C(OC2OC(CO)C(O)C3OC4(OC(C(N)CO)C(O)C(O)C4O)OC23)C1O (stereo not given) [Hygromycin B] | -0.02
CC(NC(C)(C)C)C(=O)c1cccc(Cl)c1 (stereo not given) [Amfebutamone (Bupropion) HCl] | 0.09
Cc1cc(C(C#N)c2ccc(Cl)cc2)c(Cl)cc1NC(=O)c1cc(I)cc(I)c1O (stereo not given) [Closantel] | -0.4
CN(C)[C@@H]1C(=O)C(C(N)=O)=C(O)[C@@]2(O)C(=O)C3=C(O)c4c(O)cccc4[C@@](C)(O)[C@H]3[C@H](O)[C@@H]12 [Oxytetracycline Dihydrate] | -0.22
C=CC[C@]1(O)CC[C@H]2[C@@H]3CCC4=CC(=O)CCC4=C3C=C[C@@]21C [Altrenogest] | -0.47
CN(C)[C@@H]1C(=O)C(C(N)=O)=C(O)[C@@]2(O)C(=O)C3=C(O)c4c(O)ccc(Cl)c4[C@@](C)(O)[C@H]3C[C@@H]12 [Chlortetracycline HCl] | -0.55
CC[C@H]1CN2CC[C@]3(C(=O)Nc4ccccc43)[C@@H]2C[C@@H]1/C(=C\OC)C(=O)OC [Rhynchophylline] | 1.16
CCN(C)C(=O)Oc1cccc([C@H](C)N(C)C)c1 [Rivastigmine Tartrate] | 0.01
Oc1cc(Cl)ccc1Oc1ccc(Cl)cc1Cl [Triclosan] | 1.15
C[N+](C)(C)CCCCCCCCCC[N+](C)(C)C [Decamethonium Bromide] | -0.27
COc1ccc2[nH]cc(CCN)c2c1 [5-Methoxytryptamine] | 0.21
Nc1nc(N)nc(NC2CC2)n1 [Cyromazine] | 0.4
COc1ccc(C=O)cc1 [p-Anisaldehyde] | -0.78
C=CN1CCCC1=O.II [Povidone iodine] | 0.98
CN[C@@H]1[C@@H](O)[C@@H](O[C@@H]2[C@@H](O)[C@H](O[C@H]3O[C@H](CN)CC[C@H]3N)[C@@H](N)C[C@H]2N)OC[C@]1(C)O.CN[C@@H]1[C@@H](O)[C@@H](O[C@@H]2[C@@H](O)[C@H](O[C@H]3O[C@H]([C@@H](C)N)CC[C@H]3N)[C@@H](N)C[C@H]2N)OC[C@]1(C)O.CN[C@@H]1[C@@H](O)[C@@H](O[C@@H]2[C@@H](O)[C@H](O[C@H]3O[C@H]([C@@H](C)NC)CC[C@H]3N)[C@@H](N)C[C@H]2N)OC[C@]1(C)O [Gentamicin Sulfate] | 0.75
CCN1CC2(OC(=O)c3ccccc3NC(C)=O)CCC(OC)C34C1C(CC23)C1(O)CC(OC)C2CC4C1(O)C2OC (stereo not given) [Lappaconitine] | -0.42

SMILES | z-score of subpopulation abundance
C=CCN1C[C@H](C(=O)N(CCCN(C)C)C(=O)NCC)C[C@@H]2c3cccc4[nH]cc(c34)C[C@H]21 [Cabergoline] | -0.2
NCC(O)c1ccc(O)cc1 (racemic) [(+,-)-Octopamine HCl] | -0.75
CC(=O)O[C@H]1C[C@@H]2CC[C@@H]3[C@H](CC[C@@]4(C)[C@H]3C[C@H]([N+]3(C)CCCCC3)[C@@H]4OC(C)=O)[C@@]2(C)C[C@@H]1[N+]1(C)CCCCC1 [Pancuronium dibromide] | -0.05
O=[N+]([O-])C(Br)(CO)CO [Bronopol] | -0.88
CCCCCCCCCCCCCCCC[n+]1ccccc1 [Cetylpyridinium Chloride] | 67.8
CC[N+](C)(CC)CCOC(=O)C(O)(c1ccccc1)c1ccccc1 [Methylbenactyzine Bromide] | -1.19
C[C@@H]1CC[C@H]2[C@@H](C)C(=O)O[C@@H]3O[C@@]4(C)CC[C@@H]1[C@]32OO4 [Artemisinin] | -0.69
C[C@H]1O[C@H](O[C@H]2[C@H](O)[C@@H](O)[C@@H](O)[C@H](O)[C@@H]2O)[C@@H](N)C[C@@H]1NC(=N)C(=O)O [Kasugamycin hydrochloride] | -0.54
CCN(CC)CCOC(=O)C(O)(c1ccccc1)c1ccccc1 [Benactyzine hydrochloride] | 0.1
CN1[C@@H]2C[C@@H](OC(=O)[C@H](CO)c3ccccc3)C[C@H]1[C@@H]1O[C@@H]12 [Scopolamine HBr trihydrate] | -0.8
C[C@@H]1O[C@@H](O[C@H]2C[C@@H](O)[C@]3(CO)[C@H]4[C@H](O)C[C@]5(C)[C@@H](C6=CC(=O)OC6)CC[C@]5(O)[C@@H]4CC[C@]3(O)C2)[C@H](O)[C@H](O)[C@H]1O [Ouabain] | -0.79
C[N+]12CCC(CC1)C(OC(=O)C(O)(c1ccccc1)c1ccccc1)C2 (stereo not given) [Clidinium Bromide] | -0.26
Cn1cc(C2=C(c3cn(C4CCN(Cc5ccccn5)CC4)c4ccccc34)C(=O)NC2=O)c2ccccc21 | -1.27
COc1ccc(C(CN(C)C)C2(O)CCCCC2)cc1 (stereo not given) [Venlafaxine] | -0.65
C=C(C)[C@H]1Cc2c(ccc3c2O[C@@H]2COc4cc(OC)c(OC)cc4[C@@H]2C3=O)O1 [Rotenone (Barbasco)] | 0.69
CN1[C@@H]2C[C@@H](OC(=O)[C@H](CO)c3ccccc3)C[C@H]1[C@@H]1O[C@@H]12 [Scopolamine HBr] | -0.52
CC[C@H]1[C@@H]2C[C@H]3[C@@H]4N(C)c5ccccc5[C@]45C[C@@H]([C@@H]2[C@H]5O)N3[C@@H]1O [Ajmaline] | -0.46
COc1ccc2c3c([nH]c2c1)C(C)=NCC3 [Harmaline] | 2.63
CC(C)N(CCC(C(N)=O)(c1ccccc1)c1ccccn1)C(C)C (stereo not given) [Disopyramide] | 0.67
CC(C)(O)C(Cl)(Cl)Cl [Chlorobutanol] | -0.04
